From PubChem BioAssay (NCATS)
Records with an inconclusive call do not appear. A call without a number means that no potency is given here. Active and inactive are the calls of the source. The call rests on the fitted dose curve; in most records, active means well fitted inhibition curve with a large enough effect; inconclusive means small, poorly fitted or top-dose-only effect; inactive means no such curve, though single readings can be large or run the other way.

Experiment: Primary qHTS for small molecule stabilizers of the endoplasmic reticulum resident proteome: Secreted ER Calcium Modulated Protein (SERCaMP) assay (AID 1508630)
Settings: SH-SY5Y GLuc-SERCaMP (Gaussia luciferase released on ER calcium loss) secretion, thapsigargin, luminescence; series mostly up to 38.4 µM
From the text: Assay Provider: Brandon K. Harvey Ph.D.
National Institute on Drug Abuse, National Institutes of Health, Baltimore, MD
Endoplasmic reticulum (ER) dysregulation is associated with human pathologies including neurodegenerative, cardiovascular, muscular, and diabetic conditions. Maintenance of ER calcium is critical for functions of the ER and its depletion can lead to loss of ER resident proteins, in a process termed exodosis. Therapeutic compounds capable of attenuating the redistribution of ER proteins under pathological conditions may slow or stop disease progression. To identify such compounds, we performed a quantitative high-throughput screen (qHTS) using the SERCaMP assay, which monitors secretion of ER resident proteins triggered by calcium depletion.
SERCaMP was initially developed as a reporter of ER calcium homeostasis using a Gaussia luciferase with a modified signal peptide and carboxy-terminus (GLuc-SERCaMP), modifications that confer secretion of the reporter in response to ER calcium depletion (Henderson et al., 2014). The assay was used to screen 9,501 compounds, including a collection of drugs approved by the FDA (US), EMA (EU), NHI (Japan), and HC (Canada) regulatory agencies (Huang et al., 2011). Since the SERCaMP reporter reflects the exodosis phenomenon (Trychta et al., 2018a), compounds identified in the screen have the potential to prevent exodosis by different mechanisms such as stabilizing ER calcium or augmenting ERS retrieval.
1. Henderson, M.J., Wires, E.S., Trychta, K.A., Richie, C.T., and Harvey, B.K. (2014). SERCaMP: a carboxy-terminal protein modification that enables monitoring of ER calcium homeostasis. Mol Biol Cell 25, 2828-2839.
2. Huang, R., Southall, N., Wang, Y., Yasgar, A., Shinn, P., Jadhav, A., Nguyen, D.T., and Austin, C.P. (2011). The NCGC pharmaceutical collection: a comprehensive resource of clinically approved drugs enabling repurposing and chemical genomics. Sci Transl Med 3, 80ps16.
3. Trychta, K.A., Back, S., Henderson, M.J., and Harvey, B.K. (2018a). KDEL Receptors Are Differentially Regulated to Maintain the ER Proteome under Calcium Deficiency. Cell Rep 25, 1829-1840 e1826.
SEQUENCE No. (1, 2, 3, etc.); […] (e.g., Cells, Incubation, Reagent, etc.); VALUE and DESCRIPTION.
1; Reagent; 5 uL; 1000 SH-SY5Y cells per wells
3; Compound; 23 nL; Control inhibitor / compound library
5; Reagent; 100 nM; Thapsigargin
7; Reagent; 1 uL; 0.5x coelenterazine
8; Detection; Luminescence; ViewLux imaging system
NOTES (numbers refer to sequence above)
1; SH-SY5Y human neuroblastoma cells stably expressing GLuc-SERCaMP (SH-SY5Y-GLuc-ASARTDL) cells were seeded in 1,536 well white tissue culture treated plates (Corning, Cat# 7464) in DMEM-high glucose-sodium pyruvate (ThermoFisher Scientific, Cat #10569) supplemented with 10% bovine growth serum (Hyclone), 10 U/ml penicillin (Gibco), 10 ug/ml streptomycin (Gibco), and 20 mM HEPES.
2; Assay plates were incubated for 5 hour at 37C in a humidified incubator containing 5% CO2.
3; qHTS libraries (23 nl, final concentrations of 1.53 uM, 7.67 uM, 38.3 uM) or controls (neutral control: DMSO, positive control: dantrolene) were added using a Kalypsis pin-tool Robotic System equipped with 1536 pinheads.
4; Cells were then incubated for 16 hours at 37C, 5% CO2.
5; Thapsigargin was added at 100 nM to deplete ER calcium stores.
6; Cells were incubated for 4 hour (37 °C, 5% CO2)
7; Gaussia luciferase in the medium was measured by adding 1 ul of 0.5x coelenterazine (final concentration 0.07x) prepared in Gaussia Luciferase Glow Assay Buffer (Pierce), without addition of the Cell Lysis Buffer Reagent.
8; Luminescence was measured using a ViewLux […] CCD imaging system (Perkin Elmer) equipped with clear filters. […] The same controls were also used for the calculation of the Z' factor, a measure of assay quality control, as previously described (Zhang et al., 1999). […]

Row | Structure (SMILES) | Potency
1 | COc1cc2ncnc(Nc3cc(Br)c(O)c(Br)c3)c2cc1OC | inactive
2 | Cc1cnc(CNC(=O)c2c(=O)c3ccc(N4CCCN(C)CC4)nc3n3c2sc2ccccc23)cn1 | inactive
3 | CC1=C(CC(=O)O)c2cc(F)ccc2C1=Cc1ccc(S(C)=O)cc1 (stereo not given) | inactive
4 | C[C@@H]1[C@H](C)CC[C@]2(C(=O)O)CC[C@]3(C)C(=CC[C@@H]4[C@@]5(C)CC[C@H](O)C(C)(C)[C@H]5CC[C@]43C)[C@@H]12 | inactive
5 | Cn1c(=O)c(Oc2ccc(F)cc2F)cc2cnc(NC3CCOCC3)nc21 | inactive
6 | O[C@@H](COc1cccc2ncccc12)CN1CCN(C2c3ccccc3[C@@H]3[C@H](c4ccccc42)C3(F)F)CC1 (stereo not given in full) | inactive
7 | CC[C@H](C=C[C@@H](C)[C@H]1CC[C@H]2[C@@H]3CC=C4C[C@@H](O)CC[C@]4(C)[C@@H]3CC[C@]12C)C(C)C | inactive
8 | Cc1c(-c2cccc3c(CCCOc4cccc5ccccc45)c(C(=O)O)n(Cc4cccnc4)c23)c(COc2ccc(N3CCN([S+](=O)([O-])N(C)C)CC3)cc2)nn1C | inactive
9 | O=C(O)c1nc(=O)[nH]c(=O)[nH]1 | inactive
10 | C[C@@H]1O[C@@H](O[C@H]2CC[C@@]3(C)[C@H](CC[C@@H]4[C@H]3C[C@@H](O)[C@]3(C)[C@@H](C5=CC(=O)OC5)CC[C@]43O)C2)C[C@H](O)[C@@H]1O[C@H]1C[C@H](O)[C@H](O[C@H]2C[C@H](O)[C@@H](O)[C@@H](C)O2)[C@H](C)O1 (stereo in doubt) | inactive
11 | N#Cc1ccc(Oc2ccc3c(c2)COB3O)cc1 | inactive
12 | CC1CNc2c(cccc2S(=O)(=O)N[C@@H](CCCN=C(N)N)C(=O)N2CC[C@@H](C)C[C@@H]2C(=O)O)C1 (stereo not given in full) | inactive
13 | O=S(=O)(O)c1ccc2cc(N=Nc3cc(S(=O)(=O)O)c4cccnc4c3O)ccc2c1 | inactive
14 | CC(C)CN(C[C@@H](O)[C@H](Cc1ccccc1)NC(=O)O[C@H]1CO[C@H]2OCC[C@H]21)S(=O)(=O)c1ccc(N)cc1 | inactive
15 | COc1cccc(OC)c1-c1cc(C(=O)NC2(C(=O)O)C3CC4CC(C3)CC2C4)nn1-c1ccnc2cc(Cl)ccc12 (stereo not given) | inactive
16 | CC(NCCc1ccc(O)cc1)C(O)c1ccc(O)cc1 (stereo not given) | inactive
17 | NS(=O)(=O)c1ccc(Nc2nc(OCC3CCCCC3)c3[nH]cnc3n2)cc1 | inactive
18 | CC=C(C(=CC)c1ccc(O)cc1)c1ccc(O)cc1 | inactive
19 | CC(C)(C)c1[nH]cnc1C=c1[nH]c(=O)c(=Cc2ccccc2)[nH]c1=O | inactive
20 | CC[C@H](CC#N)OC(=O)N[C@@H](C)c1cccc(NC(=O)Nc2ccc(-c3cnco3)c(OC)c2)c1 | inactive

Row | Structure (SMILES) | Potency
21 | Cc1ccccc1-n1c(Cn2nc(-c3cccc(O)c3)c3c(N)ncnc32)nc2cccc(C)c2c1=O | inactive
22 | CN1CCN2c3ncccc3Cc3ccccc3C2C1 (stereo not given) | inactive
23 | COc1ccc2nc3cc(Cl)ccc3c(Nc3cc(CN4CCCC4)c(O)c(CN4CCCC4)c3)c2n1 | inactive
24 | CCn1c(-c2nonc2N)nc2cncc(CNC3CCNCC3)c21 | inactive
25 | CC(C)(C)c1nc(-c2cccc(NS(=O)(=O)c3c(F)cccc3F)c2F)c(-c2ccnc(N)n2)s1 | inactive
26 | C[C@H]1COC2=C1C(=O)C(=O)c1c2ccc2c1CCCC2(C)C | inactive
27 | C[C@@]1(C(=O)Nc2ccc(F)nc2)CCCN1c1nc(Nc2cc(C3CC3)[nH]n2)c2cccn2n1 | inactive
28 | Cc1nc(NC(=O)N2CCC[C@@H]2C(N)=O)sc1-c1csc(C(C)(C)C)n1 | inactive
29 | CC(C)C[C@@H](C(=O)N[C@H](C(=O)OC1CCCC1)c1ccccc1)[C@H](O)C(=O)NO | inactive
30 | Cc1cc(C(C)Nc2ccccc2)c2nc(N3CCOCC3)cc(=O)n2c1 (stereo not given) | inactive
31 | Cc1ccc(C(=O)N(CCCN)[C@@H](c2oc3cc(Cl)ccc3c(=O)c2Cc2ccccc2)C(C)C)cc1 | inactive
32 | C=C1c2cccc(O)c2C(O)=C2C(=O)[C@@]3(O)C(O)=C(C(N)=O)C(=O)[C@@H](N(C)C)[C@@H]3[C@@H](O)[C@H]12 | inactive
33 | Cn1cc(-c2ccc3nnc(Sc4ccc5ncccc5c4)n3n2)cn1 | inactive
34 | CNC1[C@H](O)C(O[C@@H]2C(O)C(O[C@H]3O[C@H]([C@@H](C)NC)CC[C@H]3N)[C@@H](N)C[C@H]2N)OC[C@]1(C)O (stereo not given in full) | inactive
35 | COc1c(C)c2c(c(O)c1CC=C(C)CCC(=O)O)C(=O)OC2 | inactive
36 | c1ccc(-c2oc3ncnc(NC[C@@H]4CCCO4)c3c2-c2ccccc2)cc1 | inactive
37 | Cc1cc(OCCCS(C)(=O)=O)cc(C)c1-c1cccc(COc2ccc3c(c2)OC[C@H]3CC(=O)O)c1 | inactive
38 | O=C(c1ccc(F)c(F)c1Nc1ccc(I)cc1F)N1CC(O)([C@H]2CCCCN2)C1 | inactive
39 | CCCCOCCOc1nc(-c2ccc(C(=O)O)c(F)c2)sc1C | inactive
40 | CCN1C[C@H](C)n2c(c(O)c3c(=O)n(Cc4ccc(F)c(Cl)c4)nc(C(=O)NC)c32)C1=O | inactive
